Our source for the binding signal values is PMC7862700, “An all-to-all approach to the identification of sequence-specific readers for epigenetic DNA modifications on cytosine”.

Common to all, as to experiment: DAPPL (digital affinity profiling via proximity ligation, sequencing); 10 mM Tris-HCl pH 7.5, 50 mM NaCl, 1 mM DTT, 4% glycerol, room temperature, 30 min; GST-TFs on glutathione beads, 16-mer random dsDNA library, 0.1% formaldehyde crosslink after washing; high values mean tight binding
In one test the target is T1, FEV (Homo sapiens, UniProt Q99581 1-238).
T1 sequence: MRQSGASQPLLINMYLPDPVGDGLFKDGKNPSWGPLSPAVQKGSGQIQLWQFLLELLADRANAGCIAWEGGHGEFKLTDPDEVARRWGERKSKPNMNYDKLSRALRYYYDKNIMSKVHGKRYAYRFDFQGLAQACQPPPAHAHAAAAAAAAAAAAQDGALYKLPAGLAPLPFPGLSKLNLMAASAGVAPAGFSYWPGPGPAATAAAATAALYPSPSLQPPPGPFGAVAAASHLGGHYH
The conditions noted are these: protein: recombinant; tags: N-terminal GST; dsDNA, one strand shown. An outline of the steps: (§1)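 Pools were built from human transcription factors expressed in yeast as GST fusions, captured on glutathione beads and DNA-barcoded, along with a tag-only sample. Incubation with 200 nmole of a 16-mer random double-stranded DNA library lasted 30 min at room temperature in Tris/NaCl/DTT/glycerol buffer, and was followed by washing, 0.1% formaldehyde crosslinking, proximity ligation, PCR amplification and Illumina NextSeq500 sequencing. Binding signal is the quotient of each hexamer's read frequency for a factor and its frequency for the tag-only sample.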

For another test, the target named is ETV5 (Homo sapiens, UniProt P41161 1-510). To be noted: protein: recombinant; tags: N-terminal GST; dsDNA, one strand shown. A digest of the protocol:
as §1

The next test concerns the target HSF1 (Homo sapiens, UniProt Q00613 1-529). The conditions noted are these: protein: recombinant; tags: N-terminal GST; chain copies: 3; dsDNA, one strand shown. An outline of the steps:
as §1

The target in a further test is T2, SPIC (Homo sapiens, UniProt Q8N5J4 1-248).
T2 sequence: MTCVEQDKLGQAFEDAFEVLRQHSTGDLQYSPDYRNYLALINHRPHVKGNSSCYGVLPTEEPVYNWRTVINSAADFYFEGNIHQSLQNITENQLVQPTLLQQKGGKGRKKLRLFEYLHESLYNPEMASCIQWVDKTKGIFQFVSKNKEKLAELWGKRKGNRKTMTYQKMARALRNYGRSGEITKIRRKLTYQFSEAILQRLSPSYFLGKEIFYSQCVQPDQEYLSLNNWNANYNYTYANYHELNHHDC
To be noted: protein: recombinant; tags: N-terminal GST; dsDNA, one strand shown. A digest of the protocol: as §1

The target in the next test is ELF4 (Homo sapiens, UniProt Q99607 1-663). To be noted: protein: recombinant; tags: N-terminal GST; dsDNA, one strand shown. A digest of the protocol:
as §1

Another test addresses T3, ELK4 (Homo sapiens, UniProt P28324-2 1-405).
T3 sequence: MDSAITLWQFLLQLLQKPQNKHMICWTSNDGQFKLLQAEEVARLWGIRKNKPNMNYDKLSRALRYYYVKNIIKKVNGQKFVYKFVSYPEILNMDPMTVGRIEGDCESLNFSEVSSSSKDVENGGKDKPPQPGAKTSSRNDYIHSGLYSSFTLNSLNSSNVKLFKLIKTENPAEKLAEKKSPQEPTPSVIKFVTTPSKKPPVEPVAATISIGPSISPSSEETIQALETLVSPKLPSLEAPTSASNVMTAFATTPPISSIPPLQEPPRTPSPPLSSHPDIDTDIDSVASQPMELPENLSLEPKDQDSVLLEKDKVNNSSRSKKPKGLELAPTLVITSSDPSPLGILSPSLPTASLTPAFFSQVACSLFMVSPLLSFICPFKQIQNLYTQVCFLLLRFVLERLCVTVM
To be noted: protein: recombinant; tags: N-terminal GST; dsDNA, one strand shown. An outline of the steps:
as §1

The target of a further test is T4, ETV2 (Homo sapiens, UniProt O00321 1-342).
T4 sequence: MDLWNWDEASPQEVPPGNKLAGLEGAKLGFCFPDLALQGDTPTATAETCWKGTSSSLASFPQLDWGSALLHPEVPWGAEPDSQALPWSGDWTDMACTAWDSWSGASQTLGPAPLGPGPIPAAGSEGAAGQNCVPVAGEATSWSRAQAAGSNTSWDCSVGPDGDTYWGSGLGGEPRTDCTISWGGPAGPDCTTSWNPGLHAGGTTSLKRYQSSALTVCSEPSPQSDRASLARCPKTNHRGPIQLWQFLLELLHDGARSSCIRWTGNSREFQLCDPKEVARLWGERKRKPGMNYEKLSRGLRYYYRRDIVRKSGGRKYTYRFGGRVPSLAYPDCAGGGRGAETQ
The conditions noted are these: protein: recombinant; tags: N-terminal GST; dsDNA, one strand shown. A digest of the protocol:
as §1

In the next test the target is T5, ELF3 (Homo sapiens, UniProt P78545 1-371).
T5 sequence: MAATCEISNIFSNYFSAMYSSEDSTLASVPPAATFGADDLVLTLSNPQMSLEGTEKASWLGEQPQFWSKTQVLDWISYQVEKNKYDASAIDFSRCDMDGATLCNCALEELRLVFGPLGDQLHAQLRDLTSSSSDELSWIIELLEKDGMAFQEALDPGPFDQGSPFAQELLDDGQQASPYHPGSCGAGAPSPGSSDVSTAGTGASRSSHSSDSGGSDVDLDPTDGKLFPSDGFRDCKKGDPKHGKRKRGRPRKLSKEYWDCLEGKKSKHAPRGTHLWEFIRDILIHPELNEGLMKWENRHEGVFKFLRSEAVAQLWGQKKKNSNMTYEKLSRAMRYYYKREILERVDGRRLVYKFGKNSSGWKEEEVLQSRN
To be noted: protein: recombinant; tags: N-terminal GST; dsDNA, one strand shown. An outline of the steps:
as §1

For the next test, the target named is CRX (Homo sapiens, UniProt O43186 1-299). To be noted: protein: recombinant; tags: N-terminal GST; dsDNA, one strand shown. A digest of the protocol: as §1
A further test deals with ETV1 (Homo sapiens, UniProt P50549 1-477). The conditions noted are these: protein: recombinant; tags: N-terminal GST; dsDNA, one strand shown. An outline of the steps:
as §1

The target of the next test is T6, ERF (Homo sapiens, UniProt P50548 1-548).
T6 sequence: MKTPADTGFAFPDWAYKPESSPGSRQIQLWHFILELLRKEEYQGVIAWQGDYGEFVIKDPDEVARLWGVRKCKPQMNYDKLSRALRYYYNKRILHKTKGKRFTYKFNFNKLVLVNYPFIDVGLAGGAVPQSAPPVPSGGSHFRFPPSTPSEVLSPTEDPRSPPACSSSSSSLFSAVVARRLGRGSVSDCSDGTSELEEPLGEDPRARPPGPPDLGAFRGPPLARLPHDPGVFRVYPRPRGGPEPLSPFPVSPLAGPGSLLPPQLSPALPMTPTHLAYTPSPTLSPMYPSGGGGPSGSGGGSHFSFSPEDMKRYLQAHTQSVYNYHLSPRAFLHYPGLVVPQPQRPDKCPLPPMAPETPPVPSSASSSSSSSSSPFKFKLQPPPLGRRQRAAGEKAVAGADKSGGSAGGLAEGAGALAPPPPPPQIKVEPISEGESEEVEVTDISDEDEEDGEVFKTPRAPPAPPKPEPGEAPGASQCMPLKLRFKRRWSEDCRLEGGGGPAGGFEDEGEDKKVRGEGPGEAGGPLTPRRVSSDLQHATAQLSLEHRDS
The conditions noted are these: protein: recombinant; tags: N-terminal GST; dsDNA, one strand shown. An outline of the steps: as §1

The target of another test is T7, ETV3L (Homo sapiens, UniProt Q6ZN32 1-361).
T7 sequence: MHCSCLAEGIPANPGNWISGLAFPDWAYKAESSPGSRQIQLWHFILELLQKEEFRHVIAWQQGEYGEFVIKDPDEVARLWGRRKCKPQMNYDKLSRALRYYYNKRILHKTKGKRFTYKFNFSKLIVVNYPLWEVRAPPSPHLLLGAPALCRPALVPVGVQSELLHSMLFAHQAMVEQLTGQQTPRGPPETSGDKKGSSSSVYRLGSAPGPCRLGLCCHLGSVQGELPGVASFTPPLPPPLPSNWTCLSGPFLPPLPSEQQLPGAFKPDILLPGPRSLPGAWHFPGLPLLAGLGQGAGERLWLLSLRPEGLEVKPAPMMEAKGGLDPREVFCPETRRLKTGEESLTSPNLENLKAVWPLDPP
The conditions noted are these: protein: recombinant; tags: N-terminal GST; dsDNA, one strand shown. An outline of the steps:
as §1

A further test has as its target T8, ETS2 (Homo sapiens, UniProt P15036 1-469).
T8 sequence: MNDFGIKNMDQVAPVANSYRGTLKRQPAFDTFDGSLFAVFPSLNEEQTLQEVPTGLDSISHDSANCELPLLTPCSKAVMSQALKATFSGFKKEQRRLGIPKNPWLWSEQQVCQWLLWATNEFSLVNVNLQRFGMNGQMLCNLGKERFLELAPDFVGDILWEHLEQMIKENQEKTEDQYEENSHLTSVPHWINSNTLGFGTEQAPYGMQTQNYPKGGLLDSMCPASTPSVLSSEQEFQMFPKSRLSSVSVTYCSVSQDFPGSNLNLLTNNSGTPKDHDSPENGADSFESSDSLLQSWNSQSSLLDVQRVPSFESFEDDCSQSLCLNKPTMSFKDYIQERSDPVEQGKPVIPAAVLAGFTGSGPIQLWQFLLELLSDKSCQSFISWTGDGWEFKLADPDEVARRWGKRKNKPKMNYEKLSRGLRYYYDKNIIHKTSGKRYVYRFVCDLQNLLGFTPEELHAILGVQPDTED
The conditions noted are these: protein: recombinant; tags: N-terminal GST; dsDNA, one strand shown. A digest of the protocol:
as §1

A further test concerns the target T9, SPDEF (Homo sapiens, UniProt O95238 1-335).
T9 sequence: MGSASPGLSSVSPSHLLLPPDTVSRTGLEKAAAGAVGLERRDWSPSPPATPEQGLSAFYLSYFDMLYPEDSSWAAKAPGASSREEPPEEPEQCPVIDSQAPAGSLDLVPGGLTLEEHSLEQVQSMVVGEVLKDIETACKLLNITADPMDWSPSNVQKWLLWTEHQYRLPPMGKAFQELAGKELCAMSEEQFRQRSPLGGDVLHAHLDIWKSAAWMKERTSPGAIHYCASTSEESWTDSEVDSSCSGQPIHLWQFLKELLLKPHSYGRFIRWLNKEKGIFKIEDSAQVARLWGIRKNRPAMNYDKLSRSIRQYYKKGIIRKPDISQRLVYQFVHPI
The conditions noted are these: protein: recombinant; tags: N-terminal GST; dsDNA, one strand shown. An outline of the steps: as §1

In another test the target is T10, ETV7 (Homo sapiens, UniProt Q9Y603 1-341).
T10 sequence: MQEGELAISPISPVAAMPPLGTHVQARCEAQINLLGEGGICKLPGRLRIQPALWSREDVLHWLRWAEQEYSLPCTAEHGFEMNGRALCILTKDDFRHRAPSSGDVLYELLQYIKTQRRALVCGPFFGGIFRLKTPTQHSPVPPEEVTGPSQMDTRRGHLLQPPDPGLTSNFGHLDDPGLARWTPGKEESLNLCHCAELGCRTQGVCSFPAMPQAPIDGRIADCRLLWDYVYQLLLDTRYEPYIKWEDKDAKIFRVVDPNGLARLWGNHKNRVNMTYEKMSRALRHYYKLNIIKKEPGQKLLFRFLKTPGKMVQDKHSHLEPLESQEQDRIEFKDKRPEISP
The conditions noted are these: protein: recombinant; tags: N-terminal GST; dsDNA, one strand shown. An outline of the steps: as §1

The next test concerns the target T11, ELF5 (Homo sapiens, UniProt Q9UKW6-2 1-255).
T11 sequence: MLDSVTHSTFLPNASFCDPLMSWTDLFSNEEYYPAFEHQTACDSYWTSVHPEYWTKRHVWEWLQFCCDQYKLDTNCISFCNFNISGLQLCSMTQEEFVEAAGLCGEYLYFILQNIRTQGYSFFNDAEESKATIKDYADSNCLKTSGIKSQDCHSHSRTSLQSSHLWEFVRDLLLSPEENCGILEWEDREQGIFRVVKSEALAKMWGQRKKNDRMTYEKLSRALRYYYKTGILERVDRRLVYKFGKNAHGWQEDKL
To be noted: protein: recombinant; tags: N-terminal GST; dsDNA, one strand shown. An outline of the steps: as §1

Another test concerns the target T12, ETV3 (Homo sapiens, UniProt P41162-2 1-143).
T12 sequence: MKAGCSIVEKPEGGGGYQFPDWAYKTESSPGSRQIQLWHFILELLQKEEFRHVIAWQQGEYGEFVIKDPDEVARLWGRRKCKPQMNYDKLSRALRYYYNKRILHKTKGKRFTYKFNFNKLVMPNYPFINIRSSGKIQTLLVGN
To be noted: protein: recombinant; tags: N-terminal GST; dsDNA, one strand shown. An outline of the steps:
as §1

For a further test, the target named is ETV6 (Homo sapiens, UniProt P41212 1-452). To be noted: protein: recombinant; tags: N-terminal GST; dsDNA, one strand shown. A digest of the protocol:
as §1

Chain of ETV1 (P50549 whole entry): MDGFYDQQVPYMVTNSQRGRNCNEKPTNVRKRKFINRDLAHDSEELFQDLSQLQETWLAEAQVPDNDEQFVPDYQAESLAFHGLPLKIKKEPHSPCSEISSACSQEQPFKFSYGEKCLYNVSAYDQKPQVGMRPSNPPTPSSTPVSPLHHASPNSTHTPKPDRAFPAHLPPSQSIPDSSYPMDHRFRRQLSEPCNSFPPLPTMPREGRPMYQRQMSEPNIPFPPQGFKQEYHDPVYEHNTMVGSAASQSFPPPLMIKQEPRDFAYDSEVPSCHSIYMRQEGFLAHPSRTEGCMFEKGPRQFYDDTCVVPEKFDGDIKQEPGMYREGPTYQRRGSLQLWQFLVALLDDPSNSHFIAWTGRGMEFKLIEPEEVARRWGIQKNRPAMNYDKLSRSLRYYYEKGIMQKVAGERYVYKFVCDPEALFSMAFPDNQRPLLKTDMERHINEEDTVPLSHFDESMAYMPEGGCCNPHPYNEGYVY
Chain of CRX (O43186 whole entry): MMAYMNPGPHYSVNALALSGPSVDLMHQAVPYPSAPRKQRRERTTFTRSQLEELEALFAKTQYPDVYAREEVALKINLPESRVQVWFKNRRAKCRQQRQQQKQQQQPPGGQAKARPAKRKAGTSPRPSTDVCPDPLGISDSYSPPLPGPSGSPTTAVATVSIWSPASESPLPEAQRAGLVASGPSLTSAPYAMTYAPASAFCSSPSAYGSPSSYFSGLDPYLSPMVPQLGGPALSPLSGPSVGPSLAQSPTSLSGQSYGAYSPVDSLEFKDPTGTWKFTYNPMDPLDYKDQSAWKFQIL
Chain of ETV6 (P41212 whole entry): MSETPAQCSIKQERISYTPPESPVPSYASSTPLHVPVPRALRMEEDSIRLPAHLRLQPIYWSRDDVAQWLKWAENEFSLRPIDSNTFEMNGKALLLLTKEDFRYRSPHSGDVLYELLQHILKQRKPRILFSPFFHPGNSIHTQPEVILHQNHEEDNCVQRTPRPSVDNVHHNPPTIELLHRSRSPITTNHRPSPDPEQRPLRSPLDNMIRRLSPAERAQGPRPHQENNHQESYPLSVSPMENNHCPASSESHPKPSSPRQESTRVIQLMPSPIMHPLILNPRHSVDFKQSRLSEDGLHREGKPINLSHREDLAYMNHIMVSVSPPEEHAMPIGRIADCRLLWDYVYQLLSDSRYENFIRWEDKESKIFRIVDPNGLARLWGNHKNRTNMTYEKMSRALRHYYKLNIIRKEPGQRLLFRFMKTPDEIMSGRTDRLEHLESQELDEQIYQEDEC
Chain of HSF1 (Q00613 whole entry): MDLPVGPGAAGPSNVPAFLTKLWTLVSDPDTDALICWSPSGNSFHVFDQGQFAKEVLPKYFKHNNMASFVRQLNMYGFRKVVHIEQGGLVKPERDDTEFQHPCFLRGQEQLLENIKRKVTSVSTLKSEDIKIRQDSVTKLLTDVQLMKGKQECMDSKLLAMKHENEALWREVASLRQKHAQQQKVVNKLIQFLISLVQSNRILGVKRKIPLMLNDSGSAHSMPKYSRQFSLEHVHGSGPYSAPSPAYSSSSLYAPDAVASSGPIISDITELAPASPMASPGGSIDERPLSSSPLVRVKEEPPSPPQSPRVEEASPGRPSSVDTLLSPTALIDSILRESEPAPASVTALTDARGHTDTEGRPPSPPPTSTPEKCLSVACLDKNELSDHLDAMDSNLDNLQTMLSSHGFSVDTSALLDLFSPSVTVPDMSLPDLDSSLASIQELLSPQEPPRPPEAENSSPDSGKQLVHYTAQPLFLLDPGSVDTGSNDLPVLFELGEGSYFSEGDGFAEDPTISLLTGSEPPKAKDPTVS
Chain of ELF4 (Q99607 whole entry): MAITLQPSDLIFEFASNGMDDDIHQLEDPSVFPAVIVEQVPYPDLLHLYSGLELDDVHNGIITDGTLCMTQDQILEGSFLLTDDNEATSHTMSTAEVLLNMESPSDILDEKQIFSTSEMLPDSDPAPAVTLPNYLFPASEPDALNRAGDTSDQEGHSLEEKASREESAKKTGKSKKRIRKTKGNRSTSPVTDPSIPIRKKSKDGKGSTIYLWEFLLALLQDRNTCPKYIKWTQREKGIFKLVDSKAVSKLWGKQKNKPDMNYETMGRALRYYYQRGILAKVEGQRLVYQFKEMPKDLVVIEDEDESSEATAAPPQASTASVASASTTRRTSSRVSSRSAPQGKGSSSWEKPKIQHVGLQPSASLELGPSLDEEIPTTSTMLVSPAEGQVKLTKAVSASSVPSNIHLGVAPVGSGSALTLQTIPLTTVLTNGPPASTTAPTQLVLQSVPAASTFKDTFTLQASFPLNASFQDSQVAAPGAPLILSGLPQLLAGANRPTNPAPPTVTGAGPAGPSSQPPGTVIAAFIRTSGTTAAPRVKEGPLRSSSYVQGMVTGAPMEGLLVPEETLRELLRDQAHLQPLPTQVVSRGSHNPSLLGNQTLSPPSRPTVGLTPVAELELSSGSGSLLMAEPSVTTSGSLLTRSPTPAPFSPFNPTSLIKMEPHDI
Chain of ETV5 (P41161 whole entry): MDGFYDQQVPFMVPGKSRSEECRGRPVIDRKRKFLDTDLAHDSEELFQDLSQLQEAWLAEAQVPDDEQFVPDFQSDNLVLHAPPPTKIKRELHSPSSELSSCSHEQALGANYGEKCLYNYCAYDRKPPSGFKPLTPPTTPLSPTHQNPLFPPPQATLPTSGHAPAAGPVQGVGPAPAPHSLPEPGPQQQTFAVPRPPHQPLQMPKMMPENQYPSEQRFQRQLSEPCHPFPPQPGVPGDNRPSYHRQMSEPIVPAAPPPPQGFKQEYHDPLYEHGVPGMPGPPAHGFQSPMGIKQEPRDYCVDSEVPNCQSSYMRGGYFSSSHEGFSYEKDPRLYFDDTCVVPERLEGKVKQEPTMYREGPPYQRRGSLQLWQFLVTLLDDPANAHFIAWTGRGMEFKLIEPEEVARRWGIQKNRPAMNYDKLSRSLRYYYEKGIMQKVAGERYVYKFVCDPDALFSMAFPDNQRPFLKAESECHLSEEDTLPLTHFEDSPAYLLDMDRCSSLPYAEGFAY

As to TGTTTT, the binding signal is 1.24 fold enrichment (6-mer frequency, TF over GST control) in the test with FEV; 1.42 fold enrichment (6-mer frequency, TF over GST control) in the test with ETV5; 1.21 fold enrichment (6-mer frequency, TF over GST control) with HSF1; 1.36 fold enrichment (6-mer frequency, TF over GST control) with SPIC; 1.37 fold enrichment (6-mer frequency, TF over GST control) with ELF4; 1.35 fold enrichment (6-mer frequency, TF over GST control) in the test with ELK4. In addition, the binding signal in the test with ETV2 was 1.38 fold enrichment (6-mer frequency, TF over GST control); in the test with ELF3 it was 1.33 fold enrichment (6-mer frequency, TF over GST control); with CRX, 1.23 fold enrichment (6-mer frequency, TF over GST control); in the test with ETV1, 1.29 fold enrichment (6-mer frequency, TF over GST control); with ERF it was 1.26 fold enrichment (6-mer frequency, TF over GST control); with ETV3L, 1.37 fold enrichment (6-mer frequency, TF over GST control). Also, the binding signal with ETS2 was 1.36 fold enrichment (6-mer frequency, TF over GST control); with SPDEF, 1.41 fold enrichment (6-mer frequency, TF over GST control); with ETV7, 1.28 fold enrichment (6-mer frequency, TF over GST control); with ELF5, 1.48 fold enrichment (6-mer frequency, TF over GST control); with ETV3 it was 1.46 fold enrichment (6-mer frequency, TF over GST control); with ETV6, 1.39 fold enrichment (6-mer frequency, TF over GST control).
